# ELG1 genotox: qHTS screen for small molecules that induce genotoxicity in human embryonic kidney (HEK293T) cells expressing luciferase-tagged ELG1; 330,000 tested, 1.3% active; Potency, µM (top dose mostly 46 µM), for the others: at the top dose activity change, positive = activation, most hits filed as activators; HEK293T ELG1-luciferase reporter, luminescence, 16 h; also: % of control where 0% means no effect; nearly all actives have a fitted effect of over 60% in size
#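 DMSO vehicle served as control against compound-treated ELG1-luciferase HEK293T cells; exposure lasted 16 hr at 37 °C and 5% CO2, followed by ONE-Glo luminescence detection after 30 min.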
# SMN2 splice up: qHTS Assay for Enhancers of SMN2 Splice Variant Expression; HEK293 SMN2-luciferase splicing reporter, luminescence, 30-36 h; Potency, µM (highest dose often 46.1 µM), for inactives: at the top dose activity change, positive = activation, actives largely listed as activators; 210,000 tested, 2.8% active; AID 1458, 2008; also: % of control where 0% means no effect; nearly all actives have a fitted effect of over 55% in size
#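 HEK293 cells carry an SMN2 […]–luciferase reporter in which exon 7 inclusion puts luciferase in frame. Cells were plated 10-12 h before compound addition, then incubated 30-36 h at 37C. ONE-Glo luminescence was read; sodium butyrate at 4.5 mM final served as control.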
# Luc counter: Counterscreen for Luciferase (Kinase-Glo TM) Inhibition; Luciferin 4-monooxygenase (Photuris pensylvanica), Q27757; Kinase-Glo luciferase, ATP luminescence, 8 min; Potency, µM (highest dose often 38.3 µM), without a hit: at the top dose activity change, negative = inhibition, most hits filed as inhibitors; 200,000 tested, 0.28% active; also: % is scaled to controls: 0 for no effect and ±100 for the full control effect; nearly all actives have a fitted effect of over 60% in size
#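 Recombinant Kinase-Glo luciferase, 10 uM ATP (linear range), luciferin; imidazole pH 7.2 / KCl / MgCl2 / Tween / BSA buffer; 8 min RT; luminescence.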
# NPC1 prom act: qHTS Assay for NPC1 Promoter Activators | Potency, µM (doses to about 9.22 µM), inactives show top-dose activation, actives largely listed as activators | Huh7 NPC1 promoter luciferase reporter, 24 h | 320,000 tested, 2.4% active | AID 485313, 2010; also: % of control where 0% means no effect; nearly all actives have a fitted effect of over 60% in size
#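 Stable NPC1-promoter luciferase Huh7 line; cpd (DMSO) 24 h, 37 °C, 5% CO2; Amplite luciferase reagent 10 min RT; luminescence readout. qHTS format.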
# FLuc counter: qHTS profiling assay for firefly luciferase inhibitor/activator using purifed enzyme and Km concentrations of substrates (counterscreen for miR-21 project); 360,000 tested, 6.9% active; AID 588342, 2011; Potency, µM (highest dose often 57.5 µM), for the others: at the top dose activity change, negative = inhibition, usual class: inhibitors; purified FLuc, Km substrates, luminescence inhibition;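 also: plate controls were vehicle for no effect and reference inhibitor for full effect; nearly all actives have a fitted effect of over 55% in size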
# Target sequence (P08659 whole entry, looked up): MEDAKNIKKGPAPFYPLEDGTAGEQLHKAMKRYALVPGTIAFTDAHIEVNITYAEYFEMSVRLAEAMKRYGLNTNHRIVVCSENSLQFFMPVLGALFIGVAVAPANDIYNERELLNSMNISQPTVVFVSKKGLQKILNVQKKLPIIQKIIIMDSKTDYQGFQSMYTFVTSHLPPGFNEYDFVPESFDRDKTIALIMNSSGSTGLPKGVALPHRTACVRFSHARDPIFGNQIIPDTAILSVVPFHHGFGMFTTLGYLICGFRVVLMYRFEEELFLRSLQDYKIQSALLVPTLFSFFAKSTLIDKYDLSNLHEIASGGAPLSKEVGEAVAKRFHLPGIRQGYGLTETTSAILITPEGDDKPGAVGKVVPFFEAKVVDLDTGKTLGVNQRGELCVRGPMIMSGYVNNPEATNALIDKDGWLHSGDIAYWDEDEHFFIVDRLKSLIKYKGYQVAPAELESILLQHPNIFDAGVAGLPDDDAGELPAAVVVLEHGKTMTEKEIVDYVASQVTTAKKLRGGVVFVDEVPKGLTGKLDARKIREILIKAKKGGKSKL
#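 Purified P. pyralis luciferase, 10 nM final, with Km-level 10 uM D-luciferin and 10 uM ATP in 50 mM Tris acetate pH 7.5, 10 mM Mg acetate, 0.01% Tween-20, 0.05% BSA; 6-point qHTS titration about 60 µM downward; luminescence read.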
# Rab9 promoter act: qHTS Assay for Rab9 Promoter Activators | Huh7 Rab9 promoter-luciferase reporter, luminescence, 24 h | Potency, µM (highest dose often 9.22 µM), without a hit: at the highest dose activation, negative = inhibition, usual class: activators | 320,000 tested, 2.8% active | AID 485297, 2010; also: % of control where 0% means no effect; nearly all actives have a fitted effect of over 60% in size
#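 Luminescence from Amplite-detected luciferase (10 minutes, ambient) reports Rab9 promoter activation. Before that, stable Rab9-luciferase Huh7 cells (1500/well, reduced-serum OP-MEM I plus 10% FBS) were exposed to compound for 24 hours at 37C.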
# The depositor's hits bear a star; ? = inconclusive; . = no result shown; ! = not active in a repeat; [ ] = another dose, or the depositor's remark. Hits are enriched below; roughly 7.5% of the tested compounds scored in any of these assays. Calls follow the shape of the dose curve; as a rule, active = well fitted curve in the direction sought with a large enough effect; inconclusive = small, poorly fitted or top-dose-only effect, or another doubt; inactive = no such curve, though single readings can be large; an effect the other way counts as inactive or inconclusive. Potency is read from the fitted curve at half-maximal effect.
SMILES,ELG1 genotox,SMN2 splice up,Luc counter,NPC1 prom act,FLuc counter,Rab9 promoter act
O=C(COc1ccccc1C(=O)NCc1ccccn1)Nc1ccc(Br)cc1,-8%,-9%,4%,6%,?,0%
CCN(CC)C(=O)c1ccc2c(c1)N(Cc1ccc(C(F)(F)F)cc1)C(=O)c1ccccc1S2,.,-10%,.,.,?,.
CCc1ccc(NC(=O)CSc2nc(-c3ccccc3)c(C#N)c(=O)[nH]2)cc1,.,.,.,.,11µM*,.
O=[N+]([O-])c1nn(-c2ccc3c(c2)OCCO3)n(O)c1=NCCCO,4%,18%,-2%,?,-19%,2µM*
Cc1ccc(OCC(=O)Nc2ccccc2F)cc1C,10µM*,.,-5%,22%,9.5µM*,?
O=C(O)c1cccc(N/N=C/c2sc(N3CCOCC3)nc2-c2ccccc2)c1,15µM*,17%[1.84 µM],-11%,4µM*,1.2µM*,2.8µM*
Cc1[nH]n(-c2ccc(F)cc2)c(=O)c1/C=N/c1sc2c(c1C#N)CCCC2,-5%,-22%,-25%,1%,13µM*,0%
Cc1ccnc(Nc2nc(-c3ccccc3)cs2)c1,?,.,.,1.4µM*,1.1µM*,?
C=CCc1c(C)nc(-c2ccccc2)nc1Nc1ccccc1O,-3%,-3%,5%,2%,-18%,-1%
Cc1cc2nc(-c3cccc(NC(=O)c4cccc5ccccc45)c3)oc2cc1C,.,7%,.,.,2.1µM*,.
CC(C)n1cnc2c(Nc3ccc(C(=O)O)cc3)nc(Cl)nc21,?,.,.,?,12µM*,18%
COc1ccc2oc(=O)c(/C(C)=N/Nc3ccccc3)cc2c1,-1%,-26%,1%,-1%,24µM*,-7%
CC(=O)c1sc(NC(=O)c2ccc(Cl)cc2)nc1C,?,.,.,3.2µM*,?,1.4µM*
O=C(NC(=S)Nc1cccc([N+](=O)[O-])c1)c1ccccc1,14%,.,.,?,?,4µM*
Cc1ccc(Cn2ccn(Cc3ccc(C)cc3)c(=O)c2=O)cc1,.,.,.,.,2%,.
CCOC(=O)c1sc(-c2ccc(Cl)cc2Cl)nc1O,2%,.,.,-5%,17µM*,-1%
O=C(Nc1nc2c(F)cccc2s1)c1ccc(S(=O)(=O)N2CCOCC2)cc1,.,.,.,.,0%,.
COc1cccc(/C=C2\SC(=S)N(N3C(=O)CCCC3=O)C2=O)c1,2%,12%,-2%,-1%,21µM*,-11%
COC(=O)c1ccccc1NC(=O)c1ccc(=O)n(Cc2cccc(C)c2)c1,.,.,.,.,-12%,.
Cc1c(C(=O)OCCOc2ccccc2)[nH]c2c1C(=O)CCC2,?,3.5µM*,-4%,4.5µM*,0.95µM*,?
COc1ccc(NC(=O)c2c(NCc3ccc(OC)c(OC)c3OC)sc3c2CCC3)c(OC)c1,.,.,.,.,-4%,.
COc1cccc(/C=N/NC(=O)CNC(=O)C(c2ccccc2)c2ccccc2)c1O,?,.,.,-36%,4.8µM*,-7%
N#CCCn1c(SCC(=O)c2c[nH]c3ccccc23)nc2ccccc21,0%,-21%,1%,-2%,-1%,10%
C(=N\Nc1nc(N2CCCC2)nc(N2CCCC2)n1)/c1cccnc1,-12%,-23%,1%,-5%,4%,-6%
CCC1CSC(Nc2ccc(C(=O)/C=C/c3ccc(Oc4ccccc4)cc3)cc2)=N1 (stereo not given),9%,-66%,-4%,0%,13µM*,-6%
SMILES,ELG1 genotox,SMN2 splice up,Luc counter,NPC1 prom act,FLuc counter,Rab9 promoter act
NNC(=O)COc1ccc(-c2nccc(-c3ccc(F)cc3)n2)cc1,7%,.,.,-14%,?,-11%
O=C(CNC(=O)c1ccc(Cl)cc1Cl)NCC1CCCO1 (stereo not given),2%,.,.,11%,24µM*,12%
Cc1nc2nc(Cc3ccccc3)[nH]n2c(=O)c1Cc1ccccc1,1%,-8%,1%,-2%,-1%,-4%
O=C(Nc1ccn(Cc2ccccc2F)n1)c1ccc(COc2ccccc2Cl)cc1,-9%,-84%,-6%,-2%,-3%,-15%
CCN(CC)c1ccc2cc(-c3nnc(-c4ccccc4)o3)c(=O)oc2c1,?,11µM*,2%,2.8µM*,?,?
CNC(=S)N1CCN(c2nc3ccccc3s2)CC1,17%,.,-5%,?,17µM*,?
COC(=O)c1ccc(N2C(=O)CC(SCCN)C2=O)cc1 (stereo not given),12µM*,11µM*,1%,?,?,?
CCOC(=O)c1c(C)c(-c2ccccc2)n(CC(=O)Nc2cc(C)ccc2OC)c1C,.,-2%,.,.,-5%,.
O=c1oc(/C=C/c2ccccc2)nc2sc3c(c12)CCC3,14µM*,11µM*,-23%,21%,0.95µM*,?
O=C(Cn1ccc(NC(=O)OCc2ccccc2)nc1=O)NCc1ccc2c(c1)OCO2,13%,.,.,3%,-1%,-3%
Cc1ncsc1CCOC(=O)c1cccc([N+](=O)[O-])c1,1%,5%,-4%,-2%,19µM*!,-5%
COC(=O)c1cccc(C(=O)Nc2ccc(C)cc2)n1,10%,-4%,-20%,3.5µM*,12µM*,?
Cc1nn(Cc2c(Cl)cccc2Cl)c(Cl)c1/C=N/NC(=O)c1cccnc1,10%,14%,1%,13%,9.5µM*,?
CC(=O)Nc1ccccc1OCC(=O)c1ccc2c(c1)OCO2,?,.,.,3.5µM*,-8%,3.2µM*
NC(=O)CC(NC(=O)Cc1ccc(Br)cc1)c1ccc(N2CCC(N3CCCC3)CC2)c([N+](=O)[O-])c1 (stereo not given),1%,.,.,3%,6%,-1%
COc1ccc(/C=C/C(=O)Nc2cccc(S(=O)(=O)N3CCOCC3)c2)cc1OC,-2%,.,.,-3%,?,-4%
Cc1ccc(-c2n[nH]c3c2C(c2cccc(O)c2)N(c2ccc(C(=O)O)cc2)C3=O)cc1 (stereo not given),1%,4%,.,-2%,8.5µM*,-2%
Cc1ccc(C2C(C(=O)c3cccs3)=C(O)C(=O)N2c2nnc(C)s2)cc1 (stereo not given),0%,-3%,2%,-4%,?,7%
O=C(Nc1cc2cccc([N+](=O)[O-])c2oc1=O)c1cccs1,4%,10%,-1%,1%,-11%,0%
O=C(N/C(=C\c1cn(-c2ccccc2)nc1-c1ccccc1)C(=O)N1CCOCC1)c1ccccc1,0%,2%,-1%,-1%,3%,-1%
O=C(/C=C/c1ccc2c(c1)OCO2)c1ccc[nH]1,?,16µM*,-18%,3.2µM*,2.1µM*,?
O=[N+]([O-])CC(=Nc1ccc(Cl)cc1)N/N=C\c1oc(O)c2ccccc12,11%,10%,-3%,?,12µM*,?
O=C(Nc1cc([N+](=O)[O-])ccc1F)C1CC1,-3%,10%,1%,-2%,-1%,-8%
O=C(NCC1CCOCC1)c1cc(COc2cccc(C(F)(F)F)c2)on1,-9%,.,.,-1%,0%,1%
